# Shown is part of a subset that was picked to be rich in the strongest signals.
# Assays:
# Assay in all cases: glycan array binding signal (z-score within array); higher = stronger binding
# Settings in all cases: glycan notation: IUPAC condensed, linker removed
# [1] = molecular target: Fuc(a1-2)Gal(b1-4)[Fuc(a1-3)]GlcNAc(b1-2)[Fuc(a1-2)Gal(b1-4)[Fuc(a1-3)]GlcNAc(b1-4)]Man(a1-3)[Fuc(a1-2)Gal(b1-4)[Fuc(a1-3)]GlcNAc(b1-2)Man(a1-6)]Man(b1-4)GlcNAc(b1-4)GlcNAc
# Procedure, shortened: (§1)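 Negative Z-scores can be read as non-binding. The Z-score is calculated within each array and then averaged across arrays of one protein sequence at different concentrations or buffers and across linkers. Arrays, 3228 in all, were curated from the Consortium for Functional Glycomics database and kept only where the protein sequence was available.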
# [2] = molecular target: Fuc(a1-2)[Gal(a1-3)]Gal(b1-3)GalNAc(b1-3)Gal(a1-4)Gal(b1-4)Glc
# Procedure, shortened: as §1
# [3] = molecular target: Fuc(a1-2)[Gal(a1-3)]Gal(b1-3)GlcNAc(b1-2)Man(a1-3)[Fuc(a1-2)[Gal(a1-3)]Gal(b1-3)GlcNAc(b1-2)Man(a1-6)]Man(b1-4)GlcNAc(b1-4)GlcNAc
# Procedure, shortened: as §1
# [4] = molecular target: Fuc(a1-2)[Gal(a1-3)]Gal(b1-4)[Fuc(a1-3)]Glc
# Procedure, shortened: as §1
# [5] = molecular target: Fuc(a1-2)[GalNAc(a1-3)]Gal(b1-3)GlcNAc(b1-3)GalNAc
# Procedure, shortened: as §1
# [6] = molecular target: Fuc(a1-2)[GalNAc(a1-3)]Gal(b1-4)GlcNAc(b1-2)Man(a1-3)[Fuc(a1-2)[GalNAc(a1-3)]Gal(b1-4)GlcNAc(b1-2)Man(a1-6)]Man(b1-4)GlcNAc(b1-4)GlcNAc
# Procedure, shortened: as §1
# Fuc(a1-3)GlcNAc = molecular target: Fuc(a1-3)GlcNAc
# Procedure, shortened: as §1
# [7] = molecular target: Fuc(a1-3)[Gal(b1-4)]GlcNAc(b1-3)Gal(b1-4)[Fuc(a1-3)]GlcNAc
# Procedure, shortened: as §1
# [8] = molecular target: Fuc(a1-3)[Gal(b1-4)]GlcNAc6S
# Procedure, shortened: as §1
# [9] = molecular target: Gal(a1-3)Gal(b1-4)GlcNAc(b1-2)Man(a1-3)[Gal(a1-3)Gal(b1-4)GlcNAc(b1-2)Man(a1-6)]Man(b1-4)GlcNAc(b1-4)GlcNAc
# Procedure, shortened: as §1
# [10] = molecular target: Gal(a1-3)Gal(b1-4)[Fuc(a1-3)]GlcNAc
# Procedure, shortened: as §1
# [11] = molecular target: Gal(a1-3)Gal(b1-4)[Fuc(a1-3)]GlcNAc(b1-2)Man(a1-3)[Gal(a1-3)Gal(b1-4)[Fuc(a1-3)]GlcNAc(b1-2)Man(a1-6)]Man(b1-4)GlcNAc(b1-4)GlcNAc
# Procedure, shortened: as §1
# Gal(a1-4)Gal(b1-4)Glc = molecular target: Gal(a1-4)Gal(b1-4)Glc
# Procedure, shortened: as §1
# Gal(b1-3)GlcNAc = molecular target: Gal(b1-3)GlcNAc
# Procedure, shortened: as §1
# [12] = molecular target: Gal(b1-3)GlcNAc(b1-2)Man(a1-3)[GlcNAc(b1-4)][Gal(b1-3)GlcNAc(b1-2)Man(a1-6)]Man(b1-4)GlcNAc(b1-4)GlcNAc
# Procedure, shortened: as §1
# [13] = molecular target: Gal(b1-4)GlcNAc(b1-3)Gal(b1-4)GlcNAc(b1-2)Man(a1-3)[Gal(b1-4)GlcNAc(b1-3)Gal(b1-4)GlcNAc(b1-2)Man(a1-6)]Man(b1-4)GlcNAc(b1-4)GlcNAc
# Procedure, shortened: as §1
# [14] = molecular target: Gal(b1-4)GlcNAc(b1-3)Gal(b1-4)GlcNAc(b1-3)Gal(b1-4)GlcNAc(b1-2)Man(a1-3)[Gal(b1-4)GlcNAc(b1-3)Gal(b1-4)GlcNAc(b1-3)Gal(b1-4)GlcNAc(b1-2)Man(a1-6)]Man(b1-4)GlcNAc(b1-4)GlcNAc
# Procedure, shortened: as §1
# [15] = molecular target: Gal(b1-4)GlcNAc(b1-3)Gal(b1-4)GlcNAc(b1-3)Gal(b1-4)GlcNAc(b1-3)Gal(b1-4)GlcNAc(b1-3)Gal(b1-4)GlcNAc(b1-2)Man(a1-3)[Gal(b1-4)GlcNAc(b1-3)Gal(b1-4)GlcNAc(b1-3)Gal(b1-4)GlcNAc(b1-3)Gal(b1-4)GlcNAc(b1-3)Gal(b1-4)GlcNAc(b1-2)Man(a1-6)]Man(b1-4)GlcNAc(b1-4)GlcNAc
# Procedure, shortened: as §1
# [16] = molecular target: Gal3S(b1-4)[Fuc(a1-3)]Glc6S
# Procedure, shortened: as §1
# [17] = molecular target: Gal3S(b1-4)[Fuc(a1-3)]GlcNAc
# Procedure, shortened: as §1
# Gal3S6S(b1-4)GlcNAc = molecular target: Gal3S6S(b1-4)GlcNAc
# Procedure, shortened: as §1
# Gal6S(b1-4)GlcNAc6S = molecular target: Gal6S(b1-4)GlcNAc6S
# Procedure, shortened: as §1
# GalNAc(b1-6)GalNAc = molecular target: GalNAc(b1-6)GalNAc
# Procedure, shortened: as §1
# [18] = molecular target: GlcNAc(a1-4)Gal(b1-4)GalNAc
# Procedure, shortened: as §1
# [19] = molecular target: GlcNAc(a1-4)Gal(b1-4)GlcNAc
# Procedure, shortened: as §1
# [20] = molecular target: GlcNAc(b1-2)Man(a1-3)[GlcNAc(b1-4)][GlcNAc(b1-2)Man(a1-6)]Man(b1-4)GlcNAc(b1-4)[Fuc(a1-6)]GlcNAc
# Procedure, shortened: as §1
# [21] = molecular target: GlcNAc(b1-3)Gal(b1-4)GlcNAc(b1-2)Man(a1-3)[GlcNAc(b1-3)Gal(b1-4)GlcNAc(b1-2)Man(a1-6)]Man(b1-4)GlcNAc(b1-4)[Fuc(a1-6)]GlcNAc
# Procedure, shortened: as §1
# [22] = molecular target: GlcNAc(b1-3)Gal(b1-4)GlcNAc(b1-3)Gal(b1-4)GlcNAc(b1-3)Gal(b1-4)GlcNAc(b1-2)Man(a1-3)[GlcNAc(b1-3)Gal(b1-4)GlcNAc(b1-3)Gal(b1-4)GlcNAc(b1-3)Gal(b1-4)GlcNAc(b1-2)Man(a1-6)]Man(b1-4)GlcNAc(b1-4)[Fuc(a1-6)]GlcNAc
# Procedure, shortened: as §1
# [23] = molecular target: GlcNAc(b1-3)Gal(b1-4)GlcNAc(b1-3)Gal(b1-4)GlcNAc(b1-3)Gal(b1-4)GlcNAc(b1-2)[GlcNAc(b1-3)Gal(b1-4)GlcNAc(b1-3)Gal(b1-4)GlcNAc(b1-3)Gal(b1-4)GlcNAc(b1-6)]Man(a1-6)[GlcNAc(b1-3)Gal(b1-4)GlcNAc(b1-3)Gal(b1-4)GlcNAc(b1-3)Gal(b1-4)GlcNAc(b1-2)Man(a1-3)]Man(b1-4)GlcNAc(b1-4)[Fuc(a1-6)]GlcNAc
# Procedure, shortened: as §1
# [24] = molecular target: Neu5Ac(a2-3)Gal(b1-3)GalNAc(b1-4)[Neu5Ac(a2-3)]Gal(b1-4)Glc
# Procedure, shortened: as §1
# [25] = molecular target: Neu5Ac(a2-3)Gal(b1-3)GalNAc(b1-4)[Neu5Ac(a2-8)Neu5Ac(a2-3)]Gal(b1-4)Glc
# Procedure, shortened: as §1
# [26] = molecular target: Neu5Ac(a2-3)Gal(b1-3)GlcNAc(b1-2)[Neu5Ac(a2-3)Gal(b1-3)GlcNAc(b1-4)]Man(a1-6)[Neu5Ac(a2-3)Gal(b1-3)GlcNAc(b1-2)Man(a1-3)]Man(b1-4)GlcNAc(b1-4)GlcNAc
# Procedure, shortened: as §1
# [27] = molecular target: Neu5Ac(a2-3)Gal(b1-4)GlcNAc(b1-3)Gal(b1-4)GlcNAc(b1-2)Man(a1-3)[Neu5Ac(a2-3)Gal(b1-4)GlcNAc(b1-3)Gal(b1-4)GlcNAc(b1-2)Man(a1-6)]Man(b1-4)GlcNAc(b1-4)GlcNAc
# Procedure, shortened: as §1
# [28] = molecular target: Neu5Ac(a2-3)Gal(b1-4)GlcNAc(b1-3)Gal(b1-4)GlcNAc(b1-3)Gal(b1-4)GlcNAc(b1-2)Man(a1-3)[Neu5Ac(a2-3)Gal(b1-4)GlcNAc(b1-3)Gal(b1-4)GlcNAc(b1-3)Gal(b1-4)GlcNAc(b1-2)Man(a1-6)]GalNAc
# Procedure, shortened: as §1
# [29] = molecular target: Neu5Ac(a2-3)Gal(b1-4)[Fuc(a1-3)]GlcNAc(b1-3)GalNAc
# Procedure, shortened: as §1
# [30] = molecular target: Neu5Ac(a2-3)[GalNAc(b1-4)]Gal(b1-4)Glc
# Procedure, shortened: as §1
# [31] = molecular target: Neu5Ac(a2-6)Gal(b1-4)GlcNAc(b1-2)[Neu5Ac(a2-6)Gal(b1-4)GlcNAc(b1-6)]Man(a1-6)[Neu5Ac(a2-6)Gal(b1-4)GlcNAc(b1-2)Man(a1-3)][GlcNAc(b1-4)]Man(b1-4)GlcNAc(b1-4)GlcNAc
# Procedure, shortened: as §1
# [32] = molecular target: Neu5Ac(a2-6)Gal(b1-4)GlcNAc(b1-3)Gal(b1-4)GlcNAc
# Procedure, shortened: as §1
# [33] = molecular target: Neu5Ac(a2-6)Gal(b1-4)GlcNAc(b1-3)Gal(b1-4)GlcNAc(b1-3)Gal(b1-4)GlcNAc(b1-2)Man(a1-3)[Neu5Ac(a2-6)Gal(b1-4)GlcNAc(b1-3)Gal(b1-4)GlcNAc(b1-3)Gal(b1-4)GlcNAc(b1-2)Man(a1-6)]GalNAc
# Procedure, shortened: as §1
# [34] = molecular target: Neu5Ac(a2-6)Gal(b1-4)GlcNAc(b1-3)Gal(b1-4)GlcNAc(b1-3)[Neu5Ac(a2-6)Gal(b1-4)GlcNAc(b1-3)Gal(b1-4)GlcNAc(b1-6)]GalNAc
# Procedure, shortened: as §1
# [35] = molecular target: Neu5Ac(a2-6)Gal(b1-4)GlcNAc(b1-3)Gal(b1-4)[Fuc(a1-3)]GlcNAc(b1-3)Gal(b1-4)[Fuc(a1-3)]GlcNAc
# Procedure, shortened: as §1
# [36] = molecular target: Neu5Ac(a2-8)Neu5Ac(a2-3)Gal(b1-4)Glc
# Procedure, shortened: as §1
# [37] = molecular target: Neu5Ac(a2-8)Neu5Ac(a2-3)[GalNAc(b1-4)]Gal(b1-4)Glc
# Procedure, shortened: as §1
binder,measurement,setting,value
Clec49 (Caenorhabditis elegans) (protein) MTRLTLLLFGLLGAATAQTCNTGGIYNEQFNRCYQYFTAPAQFSFAEQQCNLLGGHLASVQNGQENALLQSNAANSFKRSNYSDYWIGATDLETSGTWKWTDPSVTFDYSNWQLGEPQSGSDCAIQDKGDGTWSAIGCTSYRPYVCVTPVIMTATCPPITTPIPTTCPTPAPCPIKQCVPSCDQGWTYFSPTDFCYRVYHGEKFNDAEASCVLLGGHLASIHSLTENTFVNNIASCGIKEGKYEHLAWIGMRKVGQDWVWTDGTPSDYFNWAPKQPDNPKKELCVQTAPDLSHDKWYENWNNLECNEVMRAYICKKASIHN,glycan array binding signal (z-score),[1],6.67
same,glycan array binding signal (z-score),[2],0.061
same,glycan array binding signal (z-score),[3],2.31
same,glycan array binding signal (z-score),[4],-0.454
same,glycan array binding signal (z-score),[5],4.18
same,glycan array binding signal (z-score),[6],0.062
same,glycan array binding signal (z-score),Fuc(a1-3)GlcNAc,-0.399
same,glycan array binding signal (z-score),[7],0.226
same,glycan array binding signal (z-score),[8],-0.462
same,glycan array binding signal (z-score),[9],0.541
same,glycan array binding signal (z-score),[10],0.246
same,glycan array binding signal (z-score),[11],2.45
same,glycan array binding signal (z-score),Gal(a1-4)Gal(b1-4)Glc,-0.394
same,glycan array binding signal (z-score),Gal(b1-3)GlcNAc,-0.244
same,glycan array binding signal (z-score),[12],3.15
same,glycan array binding signal (z-score),[13],2.54
same,glycan array binding signal (z-score),[14],2.57
same,glycan array binding signal (z-score),[15],0.133
same,glycan array binding signal (z-score),[16],-0.488
same,glycan array binding signal (z-score),[17],-0.647
same,glycan array binding signal (z-score),Gal3S6S(b1-4)GlcNAc,-0.612
same,glycan array binding signal (z-score),Gal6S(b1-4)GlcNAc6S,0.322
same,glycan array binding signal (z-score),GalNAc(b1-6)GalNAc,-0.155
same,glycan array binding signal (z-score),[18],-0.484
same,glycan array binding signal (z-score),[19],-0.068
same,glycan array binding signal (z-score),[20],0.223
same,glycan array binding signal (z-score),[21],0.489
same,glycan array binding signal (z-score),[22],-0.119
same,glycan array binding signal (z-score),[23],0.571
same,glycan array binding signal (z-score),[24],1.48
same,glycan array binding signal (z-score),[25],-0.511
same,glycan array binding signal (z-score),[26],3.69
same,glycan array binding signal (z-score),[27],2.19
same,glycan array binding signal (z-score),[28],5.23
same,glycan array binding signal (z-score),[29],14.5
same,glycan array binding signal (z-score),[30],-0.075
same,glycan array binding signal (z-score),[31],0.372
same,glycan array binding signal (z-score),[32],-0.634
same,glycan array binding signal (z-score),[33],0.32
same,glycan array binding signal (z-score),[34],2.58
same,glycan array binding signal (z-score),[35],0.181
same,glycan array binding signal (z-score),[36],-0.326
same,glycan array binding signal (z-score),[37],-0.424

# — the supplement of paper PMC8728848
